Records with an inconclusive call do not appear. Where a call stands in place of a potency, no number is given. Activity calls are given as the source filed them. Calls follow the shape of the dose curve; as a rule, active = well fitted cell-killing curve with a large enough effect; inconclusive = small, poorly fitted or top-dose-only effect, or effect the other way; inactive = no such curve, though single readings can be large or run the other way.
Potency is read from the fitted curve at half-maximal effect.

This assay is described as follows: qHTS of pediatric cancer cell lines to identify multiple opportunities for drug repurposing: Confirmatory screen for MG 63 (6-TG R) cells (AID 1347119). Also: nearly all actives have a fitted effect of over 55% in size. Conditions: MG-63 (6-TG resistant) osteosarcoma viability; series mostly up to 45.9 µM. The source says:
Drug repurposing or repositioning has been offered as a strategy for drug development in oncology programs. This approach has special potential for childhood cancers and other rare or orphan diseases, where the expected return on new drug development has been a disincentive to pharmaceuticals.
In this project we exploit the poly-pharmacology of drugs to discover new indications via phenotypic screening of a panel of 19 well-characterized cell lines derived from solid tumors seen in children and adolescents. The goal is to identify approved drugs with previously unrecognized anticancer properties that has the potential to reveal new mechanisms and biological processes involved in carcinogenesis or drug resistance. We employed a titration-based paradigm (quantitative high-throughput screening or qHTS), where all compounds were tested at multiple concentrations for their effect on cell viability. Concentration-response curves (CRCs) were derived directly from the primary screen, and both potency and efficacy values were used to identify compounds with robust bioactivity profiles. We screened the NIH Chemical Genomics Center (NCGC) Pharmaceutical Collection (NPC) and Mechanism Interrogation Plate (MIPE) small molecule collections of approved and investigational compounds against these cell lines; and measured metabolically active cells after 48 hours of compound treatment as a proxy for cell viability.
Assay Submitter: Nathalia J. Martinez, National Center for Advancing Translational Sciences, National Institutes of Health, Rockville, MD, USA; email: natalia.martinez@nih.gov
[1] Shen, M et al. Quantitative high-throughput phenotypic screening of pediatric cancer cell lines identifies multiple opportunities for drug repurposing. Oncotarget 2017 Dec 19;9(4):4758-4772. PMID 29435139.
The cells were obtained from University of North Carolina (UNC), Pediatric Preclinical Testing Program (PPT), and Coriell Institute (CI).
qHTS cell viability assay:
Cells were assayed in growth media at a density of 500-1,000 cells/well. Five microliters of cells were dispensed into 1,536-well, white, solid-bottom, TC-treated plates (Greiner Bio One) using a multidrop dispenser and incubated at 37 degrees C, 5% CO2, under a humidified atmosphere for 5 hours. Twenty-three nanoliters of compounds and controls (neutral control DMSO or positive control bortezomib at final concentration of 2.3 µM) were subsequently transferred by Kalypsys pintool. For primary screens, the MIPE collection was tested at 11-point dilutions (final concentrations range from 0.78 nM to 46 µM) and the NPC collection at 8-point dilutions (final concentrations range from 0.59 nM to 46 µM). Compounds tested in follow-up screens were assayed at 11-point dilutions. Cells were incubated for 48 hours, followed by addition of 3 µL of CellTiter-Glo (Promega). After a 15 min incubation at room temperature, samples were analyzed for luminescence intensity using a ViewLux High-throughput CCD imager equipped with clear filters.
For the molecule `CCCCCCCCCCC[C@@H](C[C@@H]1OC(=O)[C@H]1CCCCCC)OC(=O)[C@H](CC(C)C)NC=O`, the Potency result was “inactive”.

As for `CCN[C@@H]1C[C@H](N)[C@@H](OC2OC(CN)=CCC2N)[C@H](O)[C@H]1O[C@H]1OC[C@](C)(O)[C@H](NC)[C@H]1O` (stereo not given in full), the activity change, negative = cytotoxicity was -17.7% [at 0.556 µM] (inactive).

As for `CCN(CC)CCOc1ccc2c(c1)C(=O)c1cc(OCCN(CC)CC)ccc1-2`, the Potency entry is “inactive”.

Turning to `Nc1nc(Cl)nc2c1ncn2[C@@H]1O[C@H](CO)[C@@H](O)[C@@H]1F`, the Potency was 522 nM (active).

As to `C[C@@]12C(=O)OC(=O)[C@]1(C)C1CCC2O1`, the Potency is 2080 nM (active).

As for `COc1ccc(C(=O)c2ccccc2)c(O)c1`, the Potency entry was “inactive”.

As to `CCN1/C(=C/C=C/c2sc3ccccc3[n+]2CC)Sc2ccccc21`, the Potency was 465 nM (active).

As to `O=C(Oc1cccc2cccnc12)c1ccccc1`, the Potency result was “inactive”.

Turning to `C[C@H]1O[C@@H](O[C@H]2CC[C@@]3(C)[C@H](CC[C@@H]4[C@@H]3C[C@@H](O)[C@]3(C)[C@@H](C5=CC(=O)OC5)CC[C@]43O)C2)C[C@H](O)[C@@H]1O[C@H]1C[C@H](O)[C@H](O[C@H]2C[C@H](O)[C@H](O[C@@H]3O[C@H](CO)[C@@H](O)[C@H](O)[C@H]3O)[C@@H](C)O2)[C@@H](C)O1`, the Potency was 293 nM (active).

In the case of `O=C(CCCN1CC=C(n2c(=O)[nH]c3ccccc32)CC1)c1ccc(F)cc1`, the Potency entry was “inactive”.

(Values after PubChem BioAssay (NCATS).)
